Assay in all cases: DAPPL (digital affinity profiling via proximity ligation, sequencing); 10 mM Tris-HCl pH 7.5, 50 mM NaCl, 1 mM DTT, 4% glycerol, room temperature, 30 min; GST-TFs on glutathione beads, 16-mer random dsDNA library, 0.1% formaldehyde crosslink after washing; high values mean tight binding
Common to all, as to settings: protein: recombinant; tags: N-terminal GST; dsDNA, one strand shown

In one test the target is T1, FLI1 (Homo sapiens, UniProt Q01543 1-452).
T1 sequence: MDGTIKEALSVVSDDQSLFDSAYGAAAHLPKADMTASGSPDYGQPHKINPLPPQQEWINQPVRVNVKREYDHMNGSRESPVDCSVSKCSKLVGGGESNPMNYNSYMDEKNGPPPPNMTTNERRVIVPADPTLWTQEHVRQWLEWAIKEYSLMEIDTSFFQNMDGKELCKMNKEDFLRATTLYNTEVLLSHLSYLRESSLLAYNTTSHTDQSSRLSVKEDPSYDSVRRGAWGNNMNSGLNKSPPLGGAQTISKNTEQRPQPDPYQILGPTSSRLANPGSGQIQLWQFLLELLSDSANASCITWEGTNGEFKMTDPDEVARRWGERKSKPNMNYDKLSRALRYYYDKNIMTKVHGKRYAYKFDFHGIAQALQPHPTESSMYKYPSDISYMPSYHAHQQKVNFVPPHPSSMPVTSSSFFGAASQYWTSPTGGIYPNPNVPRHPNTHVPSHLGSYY
In short, it runs like this:
(§1)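 Beads coated with glutathione captured GST-fused human transcription factors that had been expressed in yeast, and the factors were then given DNA barcodes and pooled with a tag-only sample. The pools were incubated with 200 nmole of a random double-stranded 16-mer DNA library in Tris/NaCl/DTT/glycerol buffer for 30 min at room temperature, washed, crosslinked with 0.1% formaldehyde and proximity-ligated with BsaI/T4 ligase at 37 °C for 1 h. PCR amplification and Illumina NextSeq500 sequencing came last. Binding signal is each hexamer's read frequency for a factor divided by its frequency for the tag-only sample.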

In another test the target is T2, GABPA (Homo sapiens, UniProt Q06546 1-454).
T2 sequence: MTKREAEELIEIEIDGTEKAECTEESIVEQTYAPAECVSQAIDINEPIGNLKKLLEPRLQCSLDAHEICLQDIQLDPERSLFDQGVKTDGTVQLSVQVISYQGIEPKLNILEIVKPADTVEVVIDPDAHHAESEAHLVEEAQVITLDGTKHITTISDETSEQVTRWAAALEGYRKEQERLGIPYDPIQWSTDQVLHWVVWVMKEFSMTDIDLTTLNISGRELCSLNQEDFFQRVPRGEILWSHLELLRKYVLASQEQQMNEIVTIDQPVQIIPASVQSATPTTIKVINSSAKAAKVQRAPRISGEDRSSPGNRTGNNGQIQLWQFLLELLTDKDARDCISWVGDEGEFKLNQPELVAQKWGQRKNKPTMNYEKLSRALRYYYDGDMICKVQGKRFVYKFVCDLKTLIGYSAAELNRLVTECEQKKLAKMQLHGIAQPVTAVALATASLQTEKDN
In short, it runs like this: as §1

For the next test, the target named is T3, ERG (Homo sapiens, UniProt P11308 1-479).
T3 sequence: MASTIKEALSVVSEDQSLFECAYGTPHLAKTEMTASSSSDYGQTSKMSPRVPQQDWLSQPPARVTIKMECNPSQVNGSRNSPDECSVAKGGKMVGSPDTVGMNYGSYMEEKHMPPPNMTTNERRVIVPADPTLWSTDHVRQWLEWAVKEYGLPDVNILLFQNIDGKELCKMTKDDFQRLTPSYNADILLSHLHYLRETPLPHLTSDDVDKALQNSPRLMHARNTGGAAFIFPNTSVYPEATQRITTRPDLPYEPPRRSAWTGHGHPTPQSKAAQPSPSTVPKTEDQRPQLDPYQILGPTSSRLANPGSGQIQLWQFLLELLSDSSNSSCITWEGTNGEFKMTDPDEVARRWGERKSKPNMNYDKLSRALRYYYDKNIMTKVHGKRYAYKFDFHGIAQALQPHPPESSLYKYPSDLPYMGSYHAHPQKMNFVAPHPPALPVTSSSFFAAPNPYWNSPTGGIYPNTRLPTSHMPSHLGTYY
In short, it runs like this: as §1

For a further test, the target named is T4, EHF (Homo sapiens, UniProt Q9NZC4 1-300).
T4 sequence: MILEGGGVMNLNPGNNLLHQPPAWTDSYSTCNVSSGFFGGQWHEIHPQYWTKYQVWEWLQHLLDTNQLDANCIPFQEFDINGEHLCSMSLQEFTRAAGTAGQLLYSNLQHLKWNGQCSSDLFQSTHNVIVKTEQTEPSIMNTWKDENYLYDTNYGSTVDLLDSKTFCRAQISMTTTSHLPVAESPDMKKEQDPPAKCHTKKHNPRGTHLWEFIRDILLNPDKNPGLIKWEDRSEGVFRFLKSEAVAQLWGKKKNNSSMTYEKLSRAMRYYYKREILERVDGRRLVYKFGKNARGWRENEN
In short, it runs like this:
as §1

A further test concerns the target SPIB (Homo sapiens, UniProt Q01892 1-262). Put shortly: as §1
The next test addresses T5, ELK3 (Homo sapiens, UniProt P41970 1-407).
T5 sequence: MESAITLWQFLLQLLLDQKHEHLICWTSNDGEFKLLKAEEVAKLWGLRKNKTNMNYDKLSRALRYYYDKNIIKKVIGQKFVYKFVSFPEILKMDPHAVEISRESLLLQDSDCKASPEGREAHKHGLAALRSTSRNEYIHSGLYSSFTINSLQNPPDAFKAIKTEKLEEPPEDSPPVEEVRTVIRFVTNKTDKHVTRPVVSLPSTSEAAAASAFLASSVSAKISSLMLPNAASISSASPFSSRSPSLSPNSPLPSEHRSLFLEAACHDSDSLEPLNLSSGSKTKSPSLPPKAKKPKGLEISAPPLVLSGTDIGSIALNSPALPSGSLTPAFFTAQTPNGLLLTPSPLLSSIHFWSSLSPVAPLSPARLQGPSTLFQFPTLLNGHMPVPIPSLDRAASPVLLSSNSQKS
Put shortly: as §1

For the next test, the target named is T6, FEV (Homo sapiens, UniProt Q99581 1-238).
T6 sequence: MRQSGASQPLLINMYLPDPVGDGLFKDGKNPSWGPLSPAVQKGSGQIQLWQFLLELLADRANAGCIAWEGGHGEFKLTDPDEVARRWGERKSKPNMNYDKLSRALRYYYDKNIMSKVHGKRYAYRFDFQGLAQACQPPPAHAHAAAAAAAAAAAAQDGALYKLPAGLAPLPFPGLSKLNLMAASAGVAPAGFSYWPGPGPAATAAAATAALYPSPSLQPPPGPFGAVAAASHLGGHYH
In short, it runs like this:
as §1

The next test has as its target ETV5 (Homo sapiens, UniProt P41161 1-510). In short, it runs like this: as §1
For another test, the target named is T7, SPIC (Homo sapiens, UniProt Q8N5J4 1-248).
T7 sequence: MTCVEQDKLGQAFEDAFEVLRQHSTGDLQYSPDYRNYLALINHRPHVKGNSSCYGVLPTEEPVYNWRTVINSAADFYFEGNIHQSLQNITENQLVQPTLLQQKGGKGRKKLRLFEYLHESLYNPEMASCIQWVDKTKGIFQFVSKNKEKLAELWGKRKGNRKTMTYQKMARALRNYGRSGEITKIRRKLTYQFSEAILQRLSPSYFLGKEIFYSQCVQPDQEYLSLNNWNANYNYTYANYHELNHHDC
Put shortly:
as §1

The target in another test is ETV1 (Homo sapiens, UniProt P50549 1-477). In short, it runs like this: as §1
Sequence of ETV1 (P50549 whole entry): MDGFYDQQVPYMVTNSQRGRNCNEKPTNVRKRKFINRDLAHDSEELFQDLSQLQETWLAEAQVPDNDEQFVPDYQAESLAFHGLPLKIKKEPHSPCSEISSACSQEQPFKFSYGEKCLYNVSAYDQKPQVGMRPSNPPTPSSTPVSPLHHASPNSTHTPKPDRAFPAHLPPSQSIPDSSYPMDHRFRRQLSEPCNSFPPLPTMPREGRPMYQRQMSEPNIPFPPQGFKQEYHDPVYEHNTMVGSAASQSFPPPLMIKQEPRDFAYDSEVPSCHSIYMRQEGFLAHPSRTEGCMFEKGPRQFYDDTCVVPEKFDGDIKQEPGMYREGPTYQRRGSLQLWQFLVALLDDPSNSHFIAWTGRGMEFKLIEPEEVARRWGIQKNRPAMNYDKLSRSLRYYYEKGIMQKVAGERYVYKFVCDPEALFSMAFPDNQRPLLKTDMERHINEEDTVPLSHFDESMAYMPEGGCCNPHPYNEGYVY
In a further test the target is T8, ETV3L (Homo sapiens, UniProt Q6ZN32 1-361).
T8 sequence: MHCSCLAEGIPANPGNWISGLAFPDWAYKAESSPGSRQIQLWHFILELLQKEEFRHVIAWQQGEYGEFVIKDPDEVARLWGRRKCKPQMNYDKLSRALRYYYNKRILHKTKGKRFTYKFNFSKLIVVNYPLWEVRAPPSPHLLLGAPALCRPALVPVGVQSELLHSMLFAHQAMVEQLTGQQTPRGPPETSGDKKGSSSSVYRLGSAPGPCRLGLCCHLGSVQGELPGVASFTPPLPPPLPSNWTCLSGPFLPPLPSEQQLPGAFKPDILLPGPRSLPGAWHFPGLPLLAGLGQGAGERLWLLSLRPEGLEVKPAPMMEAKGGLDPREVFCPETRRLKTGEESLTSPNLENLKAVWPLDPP
In short, it runs like this: as §1

For another test, the target named is T9, ELF5 (Homo sapiens, UniProt Q9UKW6-2 1-255).
T9 sequence: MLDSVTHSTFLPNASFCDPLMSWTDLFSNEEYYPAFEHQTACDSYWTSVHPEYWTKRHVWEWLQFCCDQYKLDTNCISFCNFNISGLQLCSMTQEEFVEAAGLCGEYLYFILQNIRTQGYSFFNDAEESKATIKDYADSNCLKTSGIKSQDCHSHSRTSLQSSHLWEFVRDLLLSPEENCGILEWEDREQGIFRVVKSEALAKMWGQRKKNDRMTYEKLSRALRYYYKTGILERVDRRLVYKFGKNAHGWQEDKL
Put shortly: as §1

In another test the target is T10, ETV3 (Homo sapiens, UniProt P41162-2 1-143).
T10 sequence: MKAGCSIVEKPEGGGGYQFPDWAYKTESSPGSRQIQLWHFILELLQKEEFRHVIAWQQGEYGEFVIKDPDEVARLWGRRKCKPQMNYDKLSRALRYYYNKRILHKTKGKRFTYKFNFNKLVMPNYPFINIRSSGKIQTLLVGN
In short, it runs like this: as §1

Another test concerns the target ETV6 (Homo sapiens, UniProt P41212 1-452). Put shortly: as §1
The target of the next test is T11, ELK1 (Homo sapiens, UniProt P19419 1-428).
T11 sequence: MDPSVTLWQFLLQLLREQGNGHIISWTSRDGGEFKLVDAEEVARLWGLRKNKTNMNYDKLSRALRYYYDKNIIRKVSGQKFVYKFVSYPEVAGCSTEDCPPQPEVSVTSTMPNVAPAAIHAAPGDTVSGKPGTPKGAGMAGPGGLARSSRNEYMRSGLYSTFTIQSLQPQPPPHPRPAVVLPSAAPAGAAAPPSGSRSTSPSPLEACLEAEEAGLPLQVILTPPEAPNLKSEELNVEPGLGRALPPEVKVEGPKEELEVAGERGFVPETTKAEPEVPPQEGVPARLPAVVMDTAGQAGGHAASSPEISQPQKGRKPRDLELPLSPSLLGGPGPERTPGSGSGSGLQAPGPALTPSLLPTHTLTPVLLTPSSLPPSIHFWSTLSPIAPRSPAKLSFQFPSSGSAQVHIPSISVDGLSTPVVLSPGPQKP
Put shortly:
as §1

Another test has as its target ELF1 (Homo sapiens, UniProt P32519 1-619). Put shortly:
as §1

The next test has as its target SPI1 (Homo sapiens, UniProt P17947 1-270). In short, it runs like this:
as §1

A further test deals with ELF4 (Homo sapiens, UniProt Q99607 1-663). Put shortly:
as §1

Sequence of ETV6 (P41212 whole entry): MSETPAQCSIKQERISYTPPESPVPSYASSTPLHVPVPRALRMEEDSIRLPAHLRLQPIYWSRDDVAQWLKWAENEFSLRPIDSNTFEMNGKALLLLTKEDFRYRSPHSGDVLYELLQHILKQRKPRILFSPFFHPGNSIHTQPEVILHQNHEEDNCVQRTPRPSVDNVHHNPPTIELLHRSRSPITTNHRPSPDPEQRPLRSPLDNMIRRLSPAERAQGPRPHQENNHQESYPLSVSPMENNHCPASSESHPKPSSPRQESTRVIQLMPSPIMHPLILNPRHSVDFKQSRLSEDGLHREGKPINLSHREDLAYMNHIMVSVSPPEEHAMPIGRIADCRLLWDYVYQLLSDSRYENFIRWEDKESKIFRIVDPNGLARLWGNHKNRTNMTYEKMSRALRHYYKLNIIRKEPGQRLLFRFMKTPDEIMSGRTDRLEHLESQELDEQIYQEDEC
Sequence of ETV5 (P41161 whole entry): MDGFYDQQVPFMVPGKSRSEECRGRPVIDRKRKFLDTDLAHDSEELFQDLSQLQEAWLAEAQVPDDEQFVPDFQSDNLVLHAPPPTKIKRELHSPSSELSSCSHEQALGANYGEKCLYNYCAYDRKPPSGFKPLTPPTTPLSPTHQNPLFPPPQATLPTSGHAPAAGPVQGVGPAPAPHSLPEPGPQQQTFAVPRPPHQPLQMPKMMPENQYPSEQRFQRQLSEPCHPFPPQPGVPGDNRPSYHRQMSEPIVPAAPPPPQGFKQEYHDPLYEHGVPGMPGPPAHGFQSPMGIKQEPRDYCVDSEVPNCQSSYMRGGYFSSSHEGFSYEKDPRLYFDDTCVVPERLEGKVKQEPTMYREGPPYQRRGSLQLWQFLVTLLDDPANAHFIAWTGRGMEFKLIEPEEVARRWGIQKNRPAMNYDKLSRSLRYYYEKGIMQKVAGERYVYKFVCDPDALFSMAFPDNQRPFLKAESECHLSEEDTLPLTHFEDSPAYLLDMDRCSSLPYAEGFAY
Sequence of SPIB (Q01892 whole entry): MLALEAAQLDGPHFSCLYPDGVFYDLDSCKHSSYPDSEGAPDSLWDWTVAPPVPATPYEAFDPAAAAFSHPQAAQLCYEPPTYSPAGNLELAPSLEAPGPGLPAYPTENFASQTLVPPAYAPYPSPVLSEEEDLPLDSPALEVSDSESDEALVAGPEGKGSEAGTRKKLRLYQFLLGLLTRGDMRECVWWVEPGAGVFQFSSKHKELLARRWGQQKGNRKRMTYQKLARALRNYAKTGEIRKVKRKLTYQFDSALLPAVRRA
Sequence of ELF4 (Q99607 whole entry): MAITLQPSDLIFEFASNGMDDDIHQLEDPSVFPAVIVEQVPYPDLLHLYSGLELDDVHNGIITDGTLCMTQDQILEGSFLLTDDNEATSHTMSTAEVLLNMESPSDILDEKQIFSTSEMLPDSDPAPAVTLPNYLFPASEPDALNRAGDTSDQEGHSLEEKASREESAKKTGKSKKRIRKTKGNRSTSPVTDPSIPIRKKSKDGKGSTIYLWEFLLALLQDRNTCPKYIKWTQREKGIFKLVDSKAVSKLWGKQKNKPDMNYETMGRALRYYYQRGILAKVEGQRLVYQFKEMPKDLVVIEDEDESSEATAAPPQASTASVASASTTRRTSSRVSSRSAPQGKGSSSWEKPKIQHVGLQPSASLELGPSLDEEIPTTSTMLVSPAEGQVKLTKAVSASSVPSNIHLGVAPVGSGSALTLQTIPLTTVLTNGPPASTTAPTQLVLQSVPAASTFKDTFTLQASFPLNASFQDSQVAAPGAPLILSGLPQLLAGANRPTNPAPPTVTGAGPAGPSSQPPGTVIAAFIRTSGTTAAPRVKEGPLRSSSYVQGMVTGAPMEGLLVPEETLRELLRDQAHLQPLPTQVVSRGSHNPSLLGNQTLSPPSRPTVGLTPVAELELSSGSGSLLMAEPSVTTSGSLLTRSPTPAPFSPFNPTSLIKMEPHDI
Sequence of ELF1 (P32519 whole entry): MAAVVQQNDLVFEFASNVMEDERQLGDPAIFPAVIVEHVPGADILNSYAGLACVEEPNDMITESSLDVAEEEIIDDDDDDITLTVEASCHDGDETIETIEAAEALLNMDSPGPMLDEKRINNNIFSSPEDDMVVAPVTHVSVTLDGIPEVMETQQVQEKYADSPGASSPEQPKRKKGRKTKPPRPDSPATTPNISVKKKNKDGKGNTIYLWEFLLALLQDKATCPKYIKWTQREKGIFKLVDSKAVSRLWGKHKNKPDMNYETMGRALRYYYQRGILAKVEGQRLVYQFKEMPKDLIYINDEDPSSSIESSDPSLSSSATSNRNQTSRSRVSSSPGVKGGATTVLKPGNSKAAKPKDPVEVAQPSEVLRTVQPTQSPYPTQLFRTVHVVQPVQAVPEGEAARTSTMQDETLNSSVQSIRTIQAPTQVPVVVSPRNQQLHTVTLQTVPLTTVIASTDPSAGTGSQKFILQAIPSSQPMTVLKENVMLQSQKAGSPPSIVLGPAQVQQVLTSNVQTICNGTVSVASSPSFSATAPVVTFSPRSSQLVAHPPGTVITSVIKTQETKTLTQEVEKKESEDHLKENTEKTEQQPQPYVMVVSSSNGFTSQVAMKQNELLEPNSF

For the sequence GTCCGC, the binding signal was 1.1 fold enrichment (6-mer frequency, TF over GST control) with FLI1; 1 fold enrichment (6-mer frequency, TF over GST control) with GABPA; 1.04 fold enrichment (6-mer frequency, TF over GST control) with ERG; 1.05 fold enrichment (6-mer frequency, TF over GST control) in the test with EHF; 1.03 fold enrichment (6-mer frequency, TF over GST control) with SPIB; 1.1 fold enrichment (6-mer frequency, TF over GST control) with ELK3. Also, the binding signal is 1.04 fold enrichment (6-mer frequency, TF over GST control) with FEV; 1.07 fold enrichment (6-mer frequency, TF over GST control) in the test with ETV5; 1.21 fold enrichment (6-mer frequency, TF over GST control) in the test with SPIC; 1.08 fold enrichment (6-mer frequency, TF over GST control) with ETV1; 1.02 fold enrichment (6-mer frequency, TF over GST control) in the test with ETV3L; 1.07 fold enrichment (6-mer frequency, TF over GST control) with ELF5. The binding signal was 1.03 fold enrichment (6-mer frequency, TF over GST control) with ETV3 and 1.03 fold enrichment (6-mer frequency, TF over GST control) in the test with ETV6.

In the case of ACTGTA, the binding signal is 1 fold enrichment (6-mer frequency, TF over GST control) with FLI1; 1.09 fold enrichment (6-mer frequency, TF over GST control) with ELK1; 1.03 fold enrichment (6-mer frequency, TF over GST control) in the test with GABPA; 1.08 fold enrichment (6-mer frequency, TF over GST control) with ELF1; 1.11 fold enrichment (6-mer frequency, TF over GST control) in the test with EHF; 1.09 fold enrichment (6-mer frequency, TF over GST control) with SPI1. The binding signal is 1.04 fold enrichment (6-mer frequency, TF over GST control) with ELK3; 1 fold enrichment (6-mer frequency, TF over GST control) with FEV; 1.08 fold enrichment (6-mer frequency, TF over GST control) with ETV5; 1.24 fold enrichment (6-mer frequency, TF over GST control) with SPIC; 1.02 fold enrichment (6-mer frequency, TF over GST control) with ETV1; 1.01 fold enrichment (6-mer frequency, TF over GST control) in the test with ETV3L. Further, the binding signal in the test with ELF5 was 1.07 fold enrichment (6-mer frequency, TF over GST control); with ETV3, 1 fold enrichment (6-mer frequency, TF over GST control); in the test with ETV6, 1.03 fold enrichment (6-mer frequency, TF over GST control).

In the case of AGTGAC, the binding signal in the test with FLI1 is 1.07 fold enrichment (6-mer frequency, TF over GST control); in the test with ELK1 it was 1 fold enrichment (6-mer frequency, TF over GST control); with ERG it was 1.1 fold enrichment (6-mer frequency, TF over GST control); with EHF, 1.08 fold enrichment (6-mer frequency, TF over GST control); in the test with SPI1, 1.33 fold enrichment (6-mer frequency, TF over GST control); in the test with SPIB, 1.04 fold enrichment (6-mer frequency, TF over GST control). Further, the binding signal is 1.11 fold enrichment (6-mer frequency, TF over GST control) in the test with FEV; 1.05 fold enrichment (6-mer frequency, TF over GST control) with ETV5; 1.04 fold enrichment (6-mer frequency, TF over GST control) in the test with SPIC; 1.05 fold enrichment (6-mer frequency, TF over GST control) with ELF4; 1.03 fold enrichment (6-mer frequency, TF over GST control) in the test with ETV1; 1.1 fold enrichment (6-mer frequency, TF over GST control) with ETV3L. Further, the binding signal is 1.11 fold enrichment (6-mer frequency, TF over GST control) in the test with ELF5; 1.1 fold enrichment (6-mer frequency, TF over GST control) with ETV3; 1.11 fold enrichment (6-mer frequency, TF over GST control) with ETV6.

Source of the values: PMC7862700, “An all-to-all approach to the identification of sequence-specific readers for epigenetic DNA modifications on cytosine”.
